The results in this text go back to PubChem BioAssay AID1220 (Sanford-Burnham Center for Chemical Genomics, 2008).

Structures are written as SMILES. About 1,300 (0.68%) of roughly 190,000 compounds were called active. Cut-off read from the data, not from the text of the source: active = inhibition above about 50%; inactive = the rest. The full list was thinned out, with actives kept by preference.

Mannose-6-phosphate isomerase (Homo sapiens), sequence (P34949 whole entry, looked up): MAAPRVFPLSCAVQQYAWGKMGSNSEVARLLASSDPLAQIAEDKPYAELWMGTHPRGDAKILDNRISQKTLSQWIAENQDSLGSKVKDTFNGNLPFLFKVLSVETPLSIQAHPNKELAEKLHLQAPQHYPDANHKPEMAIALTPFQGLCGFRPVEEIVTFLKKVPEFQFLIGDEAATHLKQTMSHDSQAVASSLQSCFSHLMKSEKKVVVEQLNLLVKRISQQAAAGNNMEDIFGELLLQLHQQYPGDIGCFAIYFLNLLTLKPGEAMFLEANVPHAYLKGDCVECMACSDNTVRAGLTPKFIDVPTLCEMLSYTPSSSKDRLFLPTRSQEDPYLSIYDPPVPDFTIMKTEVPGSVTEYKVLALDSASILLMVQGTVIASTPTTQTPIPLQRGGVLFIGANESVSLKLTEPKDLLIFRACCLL

The experiment concerns the target Mannose-6-phosphate isomerase (Homo sapiens) (UniProt P34949). As to the kind of experiment: human PMI inhibitors, high substrate, primary screen, biochemical, fluorescence intensity, high mannose 6-phosphate (AID 1220). The settings on record: recombinant PMI enzyme, coupled fluorescence intensity; at 20 µM; active compounds read high.
For the molecule `CCOc1ccccc1NS(=O)(=O)c1cn(C)nc1C`, the inhibition is -10.4% (inactive). Next, `CC(=O)Nc1ccc(NC(=O)Cn2c(=O)n(-c3ccc(F)cc3)c(=O)c3oc4ccccc4c32)cc1`: -9.8% (inactive).

For the molecule `Cc1ccc(NC(=O)CN2C(=O)NC(C)(CCc3ccccc3)C2=O)cc1` (centres undefined), the inhibition was 26.7% (inactive).

For `COc1ccc(OCC(=O)N/N=C/c2ccsc2)cc1`, the inhibition was 17.2% (inactive). Regarding `Cn1c(SCC(=O)Nc2cccc(Br)c2)nnc1-c1cc2ccccc2o1`, the inhibition was -14.1% (inactive). Next, `O=C(Nc1ccccc1)Nc1cccn(Cc2c(F)cccc2Cl)c1=O`: 35.6% (inactive); `COc1ccc(Cl)c(NC(=O)Cn2nnc(-c3ccccc3N)n2)c1`: -3.6% (inactive). With `CC(=O)Nc1nonc1NC(C)=O`, the inhibition was 10.7% (inactive). In the case of `CSc1sc(C)cc1C1C(C#N)=C(N)N(c2cccnc2)C2=C1C(=O)CC(C)(C)C2` (centres undefined), the inhibition is 13.9% (inactive). On to `CC1CCc2c(C(=O)Oc3cccc(-n4cnnn4)c3)csc2C1` (centres undefined), for which the inhibition is 15.6% (inactive). For the molecule `CCOC(=O)N1CCN(Cc2c(NC(=O)c3ccco3)sc(C)c2C)CC1`, the inhibition was 3.6% (inactive). Next, `CCCCN1C(=O)Cc2c1nc(N)c1c(N)nc(N(CCC)CCC)c(C#N)c21`: 56% (active); `Cc1cc(C)c(S(=O)(=O)Nc2ccc(O)c(Sc3ncn[nH]3)c2)c(C)c1`: 13.7% (inactive); `Fc1ccc(C2CCCCN2Cc2nc(CC3CC3)no2)cc1` (centres undefined): 1.9% (inactive).

In the case of `CCCn1cc(S(=O)(=O)CC(=O)Nc2ccc(OCC)cc2)c2ccccc21`, the inhibition is 17.3% (inactive). On to `Cc1cccc(NC(=S)NCCc2ccccc2)n1`, for which the inhibition was 6.5% (inactive). Regarding `Cc1ccc(C(=O)OCC(=O)Nc2ccccc2)cc1NC(=O)c1ccco1`, the inhibition is -0.6% (inactive). Next, `NCCN=C1NS(=O)(=O)c2ccccc21`: 7.4% (inactive); `COc1ccc(Oc2coc3cc(OC(=O)/C=C/c4ccc(F)cc4)ccc3c2=O)cc1`: -6.3% (inactive).

Turning to `CC1(c2ccccc2)CC2CC(c3ccccc3)N1O2` (centres undefined), the inhibition is -7.9% (inactive). Take `COc1ccc(C2CC(=O)N3CN(Cc4ccco4)CSC3=C2C#N)cc1` (centres undefined): the inhibition is 73.2% (active). Next, `NC(=O)CSc1nc2ccccc2nc1SCC(N)=O`: -6.6% (inactive); `CCOC(=O)N/N=C1\CC(C)CC(C)(C)C1` (centres undefined): 4.2% (inactive); `O=C(O)C1=C[C@@H](c2ccc(Br)cc2)C[C@@H](OCc2ccc(CO)cc2)O1`: -16.7% (inactive). Consider `Cc1cc(NC(=O)CCC(=O)N(CC(=O)NCC2CCCO2)Cc2ccc(F)cc2)no1` (centres undefined), for which the inhibition is -6.3% (inactive). Next, `CCCCCC(=O)NC(CC(=O)OC)c1ccc2c(c1)OCO2` (centres undefined): 2.2% (inactive); `Cc1ccc2ncccc2c1N`: 63.7% (active). Regarding `CCOC(=O)COc1ccccc1/C=C\[N+](=O)[O-]`, the inhibition is 0.8% (inactive). Next, `Cc1cc(=O)n2ccccc2c1C#N`: 3.5% (inactive); `O=C(NC1CCCCC1)NC1CC2CCC(C1)N2C(=O)NCc1ccccc1` (centres undefined): -7.9% (inactive). Next, `Nc1cc2c(cc1[N+](=O)[O-])OCCOCCOCCO2`: 19.7% (inactive); `COc1cc(CNc2ccc(O)cc2)cc(Br)c1OCc1ccccc1`: 49.4% (inactive). Next, `CC(C)c1ccc(C2CC(=O)N3CN(Cc4ccco4)CSC3=C2C#N)cc1` (centres undefined): 76% (active). For the molecule `Cc1csc(NC(=O)c2ccc(OCC3CCCO3)cc2)n1` (centres undefined), the inhibition is 1.2% (inactive).

As to `O=C(C1=C(c2ccccc2)C(=O)c2ccccc2C1=O)c1ccccc1`, the inhibition was 71.6% (active).

On to `COc1cc(C(=O)O/N=C(\N)c2ccncc2)cc(OC)c1OC`, for which the inhibition is -11.7% (inactive). Consider `CC1CCC/C(=C\Nc2ccc(C(=O)O)cc2)C1=O` (centres undefined), for which the inhibition was 25.7% (inactive). Consider `CCOC(=O)N1CCc2c(sc3c2C(=O)NC(c2ccccc2)N3)C1` (centres undefined), for which the inhibition is 60.6% (active). Next, `COc1ccc(OC)c(NC(=S)NCC(c2cccnc2)N2CCOCC2)c1` (centres undefined): 2.4% (inactive). Next, `CN(Cc1ccccc1)C(=O)CC(c1ccccc1)c1cc(Cl)ccc1O` (centres undefined): 4.5% (inactive); `O=C(NCC(=O)N(c1cccnc1)C(C(=O)NC1CCCC1)c1ccccc1)c1ccco1` (centres undefined): -14.2% (inactive). On to `O=C(CCC1COc2ccccc2O1)NCc1ccccc1` (centres undefined), for which the inhibition is 0.9% (inactive).

Take `Cc1cccc(N2CCN(C(=S)Nc3ccc4nc(N5CCOCC5)cc(C)c4c3)CC2C)c1` (centres undefined): the inhibition was 51.9% (active). As for `CCOC(=O)c1c(C)nc2c(c1-c1ccccc1)C(=O)c1ccccc1-2`, the inhibition was -34.4% (inactive). Next, `O=C(/C=C/c1ccc(-c2ccccc2[N+](=O)[O-])o1)c1ccco1`: 51.7% (active). Consider `COc1nnc(-c2ccc(N3CCCCC3)c(NC(C)=O)c2)c2ccccc12`, for which the inhibition is -9.2% (inactive). Next, `CCN(CC)c1cc(NCCO)c([N+](=O)[O-])c2nonc12`: 57.4% (active); `CCc1ccc(NCc2cc3c(C)nn(-c4ccccc4)c3[nH]c2=O)cc1`: 8.8% (inactive); `O=C(NCCNS(=O)(=O)c1ccccc1)N1CCOCC1`: -0.7% (inactive). Turning to `Oc1ccc(Br)cc1/C=N/Nc1nc(N2CCCCC2)nc(N2CCOCC2)n1`, the inhibition is 20% (inactive). As for `CCc1nnc(NC(=O)CSc2nnc(COc3ccc(C)cc3)n2-c2ccccc2)s1`, the inhibition was 8% (inactive). Next, `Cc1cc2n(n1)SC(Nc1cccc3ccccc13)N2` (centres undefined): 54.1% (active); `CC(C)c1ccc(N2C(=O)CC(Sc3ncn[nH]3)C2=O)cc1` (centres undefined): 22.4% (inactive). Consider `CCn1c(C)c(C(C)=O)c(N2CCN(c3ccc(F)cc3)CC2)nc1=S`, for which the inhibition is -6.4% (inactive). Consider `Cc1ccnc(Nc2nc(-c3c(C)nc4sccn34)cs2)c1`, for which the inhibition is 19.1% (inactive).

For `COc1cc(NC(=O)CSc2c3c(nc4ccccc24)CCC3)cc(OC)c1OC`, the inhibition is -3.7% (inactive).

As to `CCCCCCCCCS(=O)(=O)Nc1cc(C)ccn1`, the inhibition was 7.7% (inactive). Next, `COc1cc(NC(=S)NCCC(c2ccccc2)c2ccccc2)c(OC)cc1Cl`: 17.2% (inactive); `CCN(CC)c1ccc(C=Nc2cc(C)ccc2C)c(O)c1`: 58.3% (active); `Nc1nc(SCC(=O)NCCOCCO)nc2sc3c(c12)CCCC3`: 2.8% (inactive).

On to `Cn1cc(S(=O)(=O)CC(=O)Nc2ccc3c(c2)OCO3)c2ccccc21`, for which the inhibition was 25.7% (inactive). Next, `CC(C)CCNC(=O)C(NS(=O)(=O)c1ccc2c(c1)c(=O)n(C)c(=O)n2C)c1ccccc1` (centres undefined): -11.2% (inactive); `O=C(Nc1ccccc1Br)c1c(F)cccc1Cl`: -8.7% (inactive).

As to `O=C(Nc1cccc2c1CCCC2)c1ccncc1`, the inhibition is -4% (inactive). As for `COc1ccc(/C=N/c2c(-c3ccc(OC)cc3)nc3n2CCS3)cc1`, the inhibition was 57.2% (active). Next, `COc1cccc(C2=Nc3cccc4cccc(c34)N2)c1`: -64.5% (inactive); `CCOC(=O)c1cc(CC)sc1/N=C/C1=C(O)CCCC1=O`: 14.3% (inactive). Turning to `O=[N+]([O-])c1ccc(COc2cccc(CNc3ccc(Br)cc3)c2)cc1`, the inhibition was 19.9% (inactive). On to `COc1ccc(NC(=S)N(CCN2CCOCC2)Cc2cc3cc4c(cc3[nH]c2=O)OCO4)cc1`, for which the inhibition is 14.7% (inactive). On to `O=C(O)CCNC(=O)/C(=C/C=C/c1ccccc1)NC(=O)c1ccccc1`, for which the inhibition is -0.9% (inactive). Consider `OCC[C@@H]1C[C@@H](O)[C@H](O)[C@]2(CCCCO2)O1`, for which the inhibition is 0.7% (inactive). Next, `COc1c(O)ccc(C2NC(=O)NC(C)=C2C(=O)Nc2ccccc2C)c1[N+](=O)[O-]` (centres undefined): 49.8% (inactive). Next, `COc1ccc(N=Cc2cc3c(cc2O)OC(N)=C(C#N)C3c2ccccc2)cc1` (centres undefined): 50.4% (active); `CCn1c2ccccc2c2cc(NC(=O)CCCN3C(=O)CCC3=O)ccc21`: -9.6% (inactive). Next, `CO[C@H]1C=CO[C@@]2(C)Oc3c(C)c(O)c4c(O)c(c(C=NN5CCN(C)CC5)c(O)c4c3C2=O)NC(=O)C(C)=CC=C[C@H](C)[C@H](O)[C@@H](C)[C@@H](O)[C@@H](C)[C@H](OC(C)=O)[C@@H]1C`: 42.7% (inactive); `O=[N+]([O-])c1ccccc1S(=O)(=O)N1CCN(Cc2ccc3c(c2)OCO3)CC1`: -3.6% (inactive). `COCCNC(=O)Cn1nc(C(F)(F)F)cc1C`: the inhibition was 21.9% (inactive). For the molecule `COc1ccc(C(=O)/C=C/c2cc(OC)c(O)c(OC)c2)c(F)c1`, the inhibition was 62.9% (active). For `O=C(O)C1=C[C@H](c2ccc(Br)cc2)C[C@H](OCCCCO)O1`, the inhibition was -7.2% (inactive). Next, `Cc1c(Cl)c([N+](=O)[O-])nn1CC(=O)Nc1ccc2c(c1)OCO2`: -4.5% (inactive). Next, `Cc1cc(=O)c2ccccc2s1`: 0.5% (inactive); `COc1ccc2c(c1)CC/C(=C/c1ccncc1)C2=O`: 11.5% (inactive).

Regarding `COc1ccc(-n2c(N)c(C#N)c3ccc([N+](=O)[O-])cc3c2=O)cc1`, the inhibition was 52.3% (active). Next, `CCOC(=O)N1CCC(NC(=O)c2ccc3c(c2)N(Cc2ccccc2)CCS3)CC1`: 13.2% (inactive). For the molecule `CN(C)/C=C1/Oc2c(ccc3ccccc23)C1=O`, the inhibition was 59.2% (active). As to `CCOc1cc(NC(=O)C2CCCO2)c(OCC)cc1NC(C)=O` (centres undefined), the inhibition was 6.8% (inactive). `N#CCSc1nc2sc3c(c2c(=O)n1C1CCCCC1)CCCC3`: the inhibition is 52.4% (active). As to `CCOCCCN1CN(Cc2ccccc2)CNC1=S`, the inhibition was -6.2% (inactive). Next, `C=CCc1cccc2cc(C(=O)NCc3cccnc3)c(=O)oc12`: 3.6% (inactive); `CC1(c2ccc(Cl)cc2Cl)OCC(Cn2ccnc2)O1` (centres undefined): 3.5% (inactive). As for `O=C(Nc1cccc2cccnc12)c1cccc2ccccc12`, the inhibition is -6.9% (inactive). As for `N#CC1=C2SCN(c3ccc(F)cc3)CN2C(=O)CC1c1cccc(F)c1` (centres undefined), the inhibition was 14.8% (inactive). Take `CCOC(=O)C1=C(C)NC(=O)NC1c1ccc(N(CC)CC)cc1` (centres undefined): the inhibition was 25.8% (inactive).

As to `COc1ccccc1CNC(=O)C1CCC(CNc2c(N3CCOCC3)c(=O)c2=O)CC1` (centres undefined), the inhibition was 16.7% (inactive).

Broadly, the inhibition is the relative decrease from the control value, in per cent.
